Holding throughout (assay): DAPPL (digital affinity profiling via proximity ligation, sequencing); 10 mM Tris-HCl pH 7.5, 50 mM NaCl, 1 mM DTT, 4% glycerol, room temperature, 30 min; GST-TFs on glutathione beads, 16-mer random dsDNA library, 0.1% formaldehyde crosslink after washing; high values mean tight binding
Common to all, as to conditions: protein: recombinant; tags: N-terminal GST; dsDNA, one strand shown

In test [1] the target is T1, GABPA (Homo sapiens, UniProt Q06546 1-454).
T1 sequence: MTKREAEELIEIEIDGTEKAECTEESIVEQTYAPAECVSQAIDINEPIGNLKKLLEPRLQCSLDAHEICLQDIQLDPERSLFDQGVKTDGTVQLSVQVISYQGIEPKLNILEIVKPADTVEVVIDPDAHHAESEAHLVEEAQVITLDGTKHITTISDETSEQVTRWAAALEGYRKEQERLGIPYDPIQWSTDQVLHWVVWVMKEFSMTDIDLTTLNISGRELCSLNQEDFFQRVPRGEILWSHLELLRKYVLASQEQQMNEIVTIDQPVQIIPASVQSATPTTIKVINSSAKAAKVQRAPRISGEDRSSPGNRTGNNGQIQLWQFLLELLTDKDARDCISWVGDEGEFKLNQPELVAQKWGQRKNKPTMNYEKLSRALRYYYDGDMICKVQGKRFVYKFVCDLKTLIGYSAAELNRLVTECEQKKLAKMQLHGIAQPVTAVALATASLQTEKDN
Summed up: (§1)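 Beads coated with glutathione captured GST-fused human transcription factors that had been expressed in yeast, and the factors were then given DNA barcodes and pooled with a tag-only sample. The pools were incubated with 200 nmole of a random double-stranded 16-mer DNA library in Tris/NaCl/DTT/glycerol buffer for 30 min at room temperature, washed, crosslinked with 0.1% formaldehyde and proximity-ligated with BsaI/T4 ligase at 37 °C for 1 h. PCR amplification and Illumina NextSeq500 sequencing came last. Binding signal is each hexamer's read frequency for a factor divided by its frequency for the tag-only sample.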

Test [2] addresses T2, ERG (Homo sapiens, UniProt P11308 1-479).
T2 sequence: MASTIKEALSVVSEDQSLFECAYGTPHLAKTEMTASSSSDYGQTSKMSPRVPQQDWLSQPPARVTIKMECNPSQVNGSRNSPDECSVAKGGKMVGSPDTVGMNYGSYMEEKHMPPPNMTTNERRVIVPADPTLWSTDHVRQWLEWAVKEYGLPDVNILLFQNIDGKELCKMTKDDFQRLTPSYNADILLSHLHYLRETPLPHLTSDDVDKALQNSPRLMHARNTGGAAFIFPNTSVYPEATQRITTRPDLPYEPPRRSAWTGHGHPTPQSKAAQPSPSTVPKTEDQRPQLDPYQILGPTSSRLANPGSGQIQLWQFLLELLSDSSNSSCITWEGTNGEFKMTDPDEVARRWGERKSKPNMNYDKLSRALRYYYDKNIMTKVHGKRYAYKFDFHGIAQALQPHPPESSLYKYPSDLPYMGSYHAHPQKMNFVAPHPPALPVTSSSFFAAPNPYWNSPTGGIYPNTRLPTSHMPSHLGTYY
Summed up: as §1

The target of test [3] is ELF1 (Homo sapiens, UniProt P32519 1-619). Summed up:
as §1

Test [4] deals with SPIB (Homo sapiens, UniProt Q01892 1-262). Put shortly:
as §1

The target in test [5] is T3, FEV (Homo sapiens, UniProt Q99581 1-238).
T3 sequence: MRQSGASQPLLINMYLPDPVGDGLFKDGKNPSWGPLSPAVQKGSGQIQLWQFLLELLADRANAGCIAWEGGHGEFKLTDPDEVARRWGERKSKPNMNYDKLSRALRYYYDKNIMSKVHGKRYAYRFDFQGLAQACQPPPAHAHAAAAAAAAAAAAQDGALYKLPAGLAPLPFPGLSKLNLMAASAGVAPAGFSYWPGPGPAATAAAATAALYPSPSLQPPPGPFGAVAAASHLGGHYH
Put shortly:
as §1

Test [6] concerns the target ETV5 (Homo sapiens, UniProt P41161 1-510). Summed up:
as §1

Test [7] addresses ELF4 (Homo sapiens, UniProt Q99607 1-663). Summed up: as §1
For test [8], the target named is ETV1 (Homo sapiens, UniProt P50549 1-477). Summed up:
as §1

The target of test [9] is T4, ERF (Homo sapiens, UniProt P50548 1-548).
T4 sequence: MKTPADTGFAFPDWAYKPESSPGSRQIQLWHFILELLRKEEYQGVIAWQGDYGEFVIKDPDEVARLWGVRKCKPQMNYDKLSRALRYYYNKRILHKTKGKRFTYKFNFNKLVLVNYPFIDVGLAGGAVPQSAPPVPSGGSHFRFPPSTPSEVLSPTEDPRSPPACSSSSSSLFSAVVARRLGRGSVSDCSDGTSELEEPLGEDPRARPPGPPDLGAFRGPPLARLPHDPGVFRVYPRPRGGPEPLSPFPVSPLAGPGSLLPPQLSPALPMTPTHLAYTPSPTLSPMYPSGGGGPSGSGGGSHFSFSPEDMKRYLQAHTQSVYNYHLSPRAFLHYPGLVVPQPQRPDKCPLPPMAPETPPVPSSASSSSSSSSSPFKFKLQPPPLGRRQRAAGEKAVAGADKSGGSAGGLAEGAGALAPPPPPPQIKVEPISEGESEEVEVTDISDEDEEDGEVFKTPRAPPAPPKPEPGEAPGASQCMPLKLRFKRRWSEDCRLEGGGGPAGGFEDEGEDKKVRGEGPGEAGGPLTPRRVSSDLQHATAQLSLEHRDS
Summed up: as §1

For test [10], the target named is T5, ETV3L (Homo sapiens, UniProt Q6ZN32 1-361).
T5 sequence: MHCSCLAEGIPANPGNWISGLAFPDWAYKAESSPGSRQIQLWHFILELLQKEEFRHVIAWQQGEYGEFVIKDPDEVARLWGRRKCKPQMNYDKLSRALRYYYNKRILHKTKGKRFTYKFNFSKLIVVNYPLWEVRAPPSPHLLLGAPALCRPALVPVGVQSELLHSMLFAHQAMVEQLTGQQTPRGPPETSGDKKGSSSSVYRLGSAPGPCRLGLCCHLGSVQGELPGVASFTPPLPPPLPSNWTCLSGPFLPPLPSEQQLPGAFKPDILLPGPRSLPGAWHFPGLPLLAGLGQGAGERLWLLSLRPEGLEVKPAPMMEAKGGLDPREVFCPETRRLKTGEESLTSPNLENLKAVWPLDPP
Put shortly: as §1

Test [11] has as its target T6, ETS2 (Homo sapiens, UniProt P15036 1-469).
T6 sequence: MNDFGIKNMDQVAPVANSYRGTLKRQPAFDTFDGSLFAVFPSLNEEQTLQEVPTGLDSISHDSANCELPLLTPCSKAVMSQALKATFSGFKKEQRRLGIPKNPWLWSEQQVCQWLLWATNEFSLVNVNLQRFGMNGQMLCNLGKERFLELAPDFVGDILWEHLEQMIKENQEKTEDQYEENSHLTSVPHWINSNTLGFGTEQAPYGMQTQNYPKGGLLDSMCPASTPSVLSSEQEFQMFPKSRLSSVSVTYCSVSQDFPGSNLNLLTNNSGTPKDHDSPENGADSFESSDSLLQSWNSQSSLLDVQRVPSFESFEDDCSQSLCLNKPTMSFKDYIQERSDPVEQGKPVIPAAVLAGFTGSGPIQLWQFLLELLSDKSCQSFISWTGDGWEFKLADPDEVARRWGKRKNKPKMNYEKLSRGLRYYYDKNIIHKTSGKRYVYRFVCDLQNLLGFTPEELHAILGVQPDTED
Summed up: as §1

Test [12] addresses T7, ETV3 (Homo sapiens, UniProt P41162-2 1-143).
T7 sequence: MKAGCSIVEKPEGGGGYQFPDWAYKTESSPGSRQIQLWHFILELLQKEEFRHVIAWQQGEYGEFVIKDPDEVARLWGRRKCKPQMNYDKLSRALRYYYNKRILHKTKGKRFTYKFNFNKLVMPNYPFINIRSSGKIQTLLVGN
Summed up:
as §1

The target of test [13] is T8, ELK1 (Homo sapiens, UniProt P19419 1-428).
T8 sequence: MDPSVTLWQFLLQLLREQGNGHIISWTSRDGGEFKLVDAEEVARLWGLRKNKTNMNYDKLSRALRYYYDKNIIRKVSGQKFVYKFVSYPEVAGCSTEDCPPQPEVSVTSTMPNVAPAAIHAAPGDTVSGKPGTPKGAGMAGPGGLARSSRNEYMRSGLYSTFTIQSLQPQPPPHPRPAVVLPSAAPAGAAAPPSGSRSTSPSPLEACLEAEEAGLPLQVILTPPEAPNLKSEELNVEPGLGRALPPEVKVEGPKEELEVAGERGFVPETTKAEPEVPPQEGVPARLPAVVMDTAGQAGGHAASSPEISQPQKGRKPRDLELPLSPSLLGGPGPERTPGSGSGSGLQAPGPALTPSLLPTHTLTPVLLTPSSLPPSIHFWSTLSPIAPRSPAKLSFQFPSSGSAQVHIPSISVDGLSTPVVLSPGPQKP
Summed up:
as §1

For test [14], the target named is SPI1 (Homo sapiens, UniProt P17947 1-270). Put shortly: as §1
The target in test [15] is T9, ELK4 (Homo sapiens, UniProt P28324-2 1-405).
T9 sequence: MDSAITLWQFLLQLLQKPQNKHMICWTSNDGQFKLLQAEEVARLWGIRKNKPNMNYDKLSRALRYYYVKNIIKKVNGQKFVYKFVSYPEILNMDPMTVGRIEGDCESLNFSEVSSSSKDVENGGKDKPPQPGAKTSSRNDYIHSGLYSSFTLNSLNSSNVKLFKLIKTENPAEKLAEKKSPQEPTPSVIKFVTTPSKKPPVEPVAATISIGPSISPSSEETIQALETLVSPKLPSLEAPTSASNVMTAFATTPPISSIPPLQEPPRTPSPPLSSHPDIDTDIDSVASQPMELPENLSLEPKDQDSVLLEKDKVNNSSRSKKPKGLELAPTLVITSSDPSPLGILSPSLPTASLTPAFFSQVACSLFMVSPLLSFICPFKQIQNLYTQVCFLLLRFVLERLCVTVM
Put shortly:
as §1

The target in test [16] is T10, ETV7 (Homo sapiens, UniProt Q9Y603 1-341).
T10 sequence: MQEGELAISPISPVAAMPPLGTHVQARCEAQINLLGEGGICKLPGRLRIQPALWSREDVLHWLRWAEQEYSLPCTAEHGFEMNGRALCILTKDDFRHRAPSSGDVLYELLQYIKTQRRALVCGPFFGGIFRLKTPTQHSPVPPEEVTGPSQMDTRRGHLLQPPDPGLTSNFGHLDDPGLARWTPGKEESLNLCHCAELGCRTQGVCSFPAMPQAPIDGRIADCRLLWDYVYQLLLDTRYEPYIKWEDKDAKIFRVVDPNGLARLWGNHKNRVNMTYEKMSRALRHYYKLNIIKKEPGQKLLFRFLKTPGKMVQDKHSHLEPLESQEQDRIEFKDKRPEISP
Summed up:
as §1

Sequence of SPIB (Q01892 whole entry): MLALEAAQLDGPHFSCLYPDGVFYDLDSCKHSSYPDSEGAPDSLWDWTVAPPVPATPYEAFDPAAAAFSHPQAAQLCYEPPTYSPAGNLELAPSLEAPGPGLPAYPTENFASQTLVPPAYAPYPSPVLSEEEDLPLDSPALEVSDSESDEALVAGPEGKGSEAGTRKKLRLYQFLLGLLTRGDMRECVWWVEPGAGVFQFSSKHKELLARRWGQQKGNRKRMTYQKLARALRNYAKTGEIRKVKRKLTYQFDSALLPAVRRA
Sequence of ELF1 (P32519 whole entry): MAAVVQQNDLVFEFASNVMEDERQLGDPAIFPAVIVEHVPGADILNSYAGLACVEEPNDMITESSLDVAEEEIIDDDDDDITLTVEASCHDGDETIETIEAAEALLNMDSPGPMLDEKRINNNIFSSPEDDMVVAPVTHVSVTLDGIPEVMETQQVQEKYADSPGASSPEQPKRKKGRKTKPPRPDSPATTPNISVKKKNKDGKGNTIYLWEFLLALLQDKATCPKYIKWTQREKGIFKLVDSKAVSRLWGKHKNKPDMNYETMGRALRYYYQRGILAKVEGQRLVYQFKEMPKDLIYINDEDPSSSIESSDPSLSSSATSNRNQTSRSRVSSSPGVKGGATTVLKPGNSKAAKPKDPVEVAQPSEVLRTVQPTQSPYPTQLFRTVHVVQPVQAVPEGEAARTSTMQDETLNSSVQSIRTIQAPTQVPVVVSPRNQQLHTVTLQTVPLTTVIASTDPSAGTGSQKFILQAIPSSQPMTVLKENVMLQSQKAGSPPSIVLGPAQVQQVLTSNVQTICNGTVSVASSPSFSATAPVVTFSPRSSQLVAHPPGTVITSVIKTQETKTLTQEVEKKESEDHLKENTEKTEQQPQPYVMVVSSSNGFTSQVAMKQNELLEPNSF
Sequence of ETV5 (P41161 whole entry): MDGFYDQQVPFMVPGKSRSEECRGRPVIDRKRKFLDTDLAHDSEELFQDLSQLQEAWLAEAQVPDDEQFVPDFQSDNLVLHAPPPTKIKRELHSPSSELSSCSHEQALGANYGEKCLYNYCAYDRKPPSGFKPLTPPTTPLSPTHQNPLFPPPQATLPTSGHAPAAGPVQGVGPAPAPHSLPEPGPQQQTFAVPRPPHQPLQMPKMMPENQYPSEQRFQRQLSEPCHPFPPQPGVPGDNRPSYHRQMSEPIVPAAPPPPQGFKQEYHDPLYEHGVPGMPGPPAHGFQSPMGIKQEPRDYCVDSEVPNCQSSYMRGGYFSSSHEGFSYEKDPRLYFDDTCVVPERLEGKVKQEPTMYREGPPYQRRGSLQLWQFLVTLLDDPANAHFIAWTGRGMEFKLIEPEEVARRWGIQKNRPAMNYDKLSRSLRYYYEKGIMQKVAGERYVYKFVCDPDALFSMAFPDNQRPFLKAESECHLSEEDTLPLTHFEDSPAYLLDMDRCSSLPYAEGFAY
Sequence of ETV1 (P50549 whole entry): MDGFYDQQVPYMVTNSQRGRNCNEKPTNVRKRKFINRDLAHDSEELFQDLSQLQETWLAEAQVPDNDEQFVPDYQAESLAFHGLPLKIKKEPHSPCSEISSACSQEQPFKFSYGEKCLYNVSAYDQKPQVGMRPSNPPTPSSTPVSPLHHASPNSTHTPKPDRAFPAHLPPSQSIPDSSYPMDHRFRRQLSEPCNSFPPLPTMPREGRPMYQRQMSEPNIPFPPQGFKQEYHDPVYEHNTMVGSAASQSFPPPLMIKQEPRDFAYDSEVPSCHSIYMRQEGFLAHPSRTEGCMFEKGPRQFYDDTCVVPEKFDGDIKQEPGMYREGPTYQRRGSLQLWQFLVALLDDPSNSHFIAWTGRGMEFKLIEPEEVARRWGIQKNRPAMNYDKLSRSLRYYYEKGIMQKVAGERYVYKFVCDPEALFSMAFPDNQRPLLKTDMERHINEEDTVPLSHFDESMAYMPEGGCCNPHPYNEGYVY
Sequence of ELF4 (Q99607 whole entry): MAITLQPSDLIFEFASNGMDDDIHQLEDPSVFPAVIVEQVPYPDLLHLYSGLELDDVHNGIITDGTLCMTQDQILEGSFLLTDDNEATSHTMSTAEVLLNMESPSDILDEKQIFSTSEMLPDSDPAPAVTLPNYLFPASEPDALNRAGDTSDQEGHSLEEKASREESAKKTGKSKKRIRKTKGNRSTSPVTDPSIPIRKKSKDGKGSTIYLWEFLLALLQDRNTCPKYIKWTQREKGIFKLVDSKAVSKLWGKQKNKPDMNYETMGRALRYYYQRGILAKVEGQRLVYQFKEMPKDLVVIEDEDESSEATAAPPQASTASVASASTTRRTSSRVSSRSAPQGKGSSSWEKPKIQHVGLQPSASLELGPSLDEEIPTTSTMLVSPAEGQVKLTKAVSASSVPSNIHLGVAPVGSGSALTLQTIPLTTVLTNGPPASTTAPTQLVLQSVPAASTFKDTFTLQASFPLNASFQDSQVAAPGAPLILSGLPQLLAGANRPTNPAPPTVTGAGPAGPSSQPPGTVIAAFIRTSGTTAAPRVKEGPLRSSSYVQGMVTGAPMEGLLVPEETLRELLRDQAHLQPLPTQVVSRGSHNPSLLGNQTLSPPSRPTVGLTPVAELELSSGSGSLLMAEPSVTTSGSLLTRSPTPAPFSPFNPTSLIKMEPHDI

In the case of AGCGCT, the binding signal in test [1] was 1.04 fold enrichment (6-mer frequency, TF over GST control); in test [2], 1.02 fold enrichment (6-mer frequency, TF over GST control); in test [3], 1.05 fold enrichment (6-mer frequency, TF over GST control); in test [4], 1.09 fold enrichment (6-mer frequency, TF over GST control); in test [5], 1 fold enrichment (6-mer frequency, TF over GST control); in [6] it was 1.01 fold enrichment (6-mer frequency, TF over GST control). The binding signal is 1.06 fold enrichment (6-mer frequency, TF over GST control) in test [7]; 1.02 fold enrichment (6-mer frequency, TF over GST control) in [8]; 1.04 fold enrichment (6-mer frequency, TF over GST control) in [9]; 1.08 fold enrichment (6-mer frequency, TF over GST control) in test [10]; 1.09 fold enrichment (6-mer frequency, TF over GST control) in test [11]; 1.01 fold enrichment (6-mer frequency, TF over GST control) in test [12].
In the case of CAGCCT, the binding signal in test [13] was 1.11 fold enrichment (6-mer frequency, TF over GST control); in [1] it was 1.09 fold enrichment (6-mer frequency, TF over GST control); in [3], 1.06 fold enrichment (6-mer frequency, TF over GST control); in test [14] it was 1.03 fold enrichment (6-mer frequency, TF over GST control); in test [4], 1.09 fold enrichment (6-mer frequency, TF over GST control); in test [5], 1.02 fold enrichment (6-mer frequency, TF over GST control). Moreover, the binding signal in test [6] was 1.04 fold enrichment (6-mer frequency, TF over GST control); in test [7], 1.12 fold enrichment (6-mer frequency, TF over GST control); in [15] it was 1.01 fold enrichment (6-mer frequency, TF over GST control); in [8], 1.02 fold enrichment (6-mer frequency, TF over GST control); in [9], 1.1 fold enrichment (6-mer frequency, TF over GST control); in [10], 1.02 fold enrichment (6-mer frequency, TF over GST control). For the same sequence, in [16], the binding signal is 1.13 fold enrichment (6-mer frequency, TF over GST control).

Source of the values: article PMC7862700, “An all-to-all approach to the identification of sequence-specific readers for epigenetic DNA modifications on cytosine”.
